# The list is not random: actives were taken first. Their share in the collection is about 4.5%.
# TIM10 inh: growth inhibitors of isogenic TIM10 control yeast, primary screen, counter-screen for tim10-1 yeast inhibitor project, luminescence, uHTS. S. cerevisiae TIM10 strain growth, BacTiter-Glo luminescence, 24 h. 330,000 compounds, 1.4% hits. inhibition, % at 10 µM;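 active means inhibition of 40% or more at the single tested concentration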;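 further: wild-type TIM10 isogenic control strain grown at permissive 25 °C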
# tim10-1 inh: growth inhibitors of tim10-1 mutant yeast, primary screen, luminescence, uHTS. 330,000 compounds, 2.2% hits. inhibition, % at 20 µM. S. cerevisiae tim10-1 ts strain growth, BacTiter-Glo, 24 h;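 active means inhibition of at least 40%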;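 further: mutant grown at 25 °C; 0% = DMSO wells with yeast and 100% = wells holding no yeast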
# PfHsp90 set2: growth inhibition of PfHsp90-expressing yeast, primary screen, antimalarial PfHsp90 inhibitor project, S. cerevisiae, BacTiter-Glo luminescence, single point, set 2. 310,000 compounds, 0.32% hits. inhibition, % at 9.4 µM. BacTiter-Glo ATP, 48 h; yeast lacking PDR1 and PDR3 efflux regulators;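 active means every replicate shows inhibition above about 80%, whatever the replicate mean, limit read from the data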;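 further: 0% = DMSO neutral controls and 100% = 20 µM radicicol positive controls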
# tim23-1 inh: growth inhibitors of tim23-1 mutant yeast, primary screen, luminescence, uHTS. S. cerevisiae tim23-1 growth, BacTiter-Glo luminescence, 24 h. inhibition, % at 20 µM. 330,000 compounds, 1.3% hits. AID 463212, 2010;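 active means growth inhibition of the mutant yeast at or above 50%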;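 further: temperature-sensitive mutant grown at 25 °C; plate controls were DMSO-treated mutant yeast for no effect and medium wells lacking yeast for full effect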
# NLRP3 yeast inh: NALP3 inflammasome inhibitors in reconstituted yeast, primary screen, luminescence, uHTS | inhibition, % at 10 µM | Yeast reconstituted NLRP3/ASC/caspase-1, beta-gal luminescence, 24 h | 330,000 compounds, 0.39% hits;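 active means inhibition of 50% or more; inactive means inhibition below 50%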;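 further: plate controls were induced DMSO wells for no effect and uninduced yeast grown without galactose for full effect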
# SKKanGAS inh: S. pyogenes SKKanGAS growth inhibitors in kanamycin, primary screen, streptokinase expression inhibitor project, SKKanGAS strain, BacTiter-Glo luminescence. inhibition, % at 7.5 µM. 6 h. 300,000 compounds, 1.3% hits;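 active means mean replicate score, as percent of positive control median, at least 50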;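 further: strain carries kanamycin resistance gene driven by streptokinase promoter and grows in 40 µg/ml kanamycin; loss of luminescence reflects streptokinase promoter inhibition or plain growth inhibition; 0% = median of DMSO wells and 100% = positive control at its reference dose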
# TIM10 conf: growth inhibitors of wild-type TIM10 yeast, confirmation, counter-screen for tim10-1 synthetic lethality project, single concentration, luminescence, S. cerevisiae. shares compounds with TIM10 inh. S. cerevisiae tim10 strain growth, BacTiter-Glo luminescence, 24 h. inhibition, % at 10 µM. 4,600 compounds, 63% hits;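 active means inhibition of yeast growth at or above a set limit in either of two replicates at 10 µM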;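 further: this counterscreen used the strain with wild-type TIM10; 0% = yeast with DMSO and 100% = medium wells lacking yeast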
# Starred values were filed as active, the others as inactive; . = no result shown.
SMILES,TIM10 inh,tim10-1 inh,PfHsp90 set2,tim23-1 inh,NLRP3 yeast inh,SKKanGAS inh,TIM10 conf
CCc1ccc(/C=N/NC(=O)Cc2cccn2C)cc1,-7,-7,10,14,18,6,.
COc1cc(O)c2c(=O)cc(-c3ccccc3)oc2c1,-3,-12,-18,16,28,-8,.
O=C(CNC(=O)c1ccc(Br)o1)NNC(=O)c1ccccc1O,2,-7,2,-11,11,-2,.
CC(=O)c1c(O)c2ccccc2n(C)c1=O,26,20,11,32,35,18,.
Cc1ccc(NC(=O)CC2OC(=O)c3ccccc32)cc1S(=O)(=O)N1CCOCC1 (configuration not stated),5,7,-18,8,7,.,.
COc1ccc(CCN2CC(C(=O)Nc3cc(F)ccc3F)CC2=O)cc1OC (configuration not stated),-2,-3,.,-2,6,-2,.
Cc1sc2ncnc(N3CCC(C(=O)N4CC(C)SC4=Nc4ccc(Cl)cc4)CC3)c2c1C (configuration not stated),.,.,-10,.,.,.,.
S=C(Nc1ccccc1)Nc1cc(Cl)ccc1Oc1ccccc1,48*,35,5,46,-5,14,-7
CN(CC(=O)OCC(N)=O)S(=O)(=O)c1ccc(Cl)cc1,40*,8,-20,4,-6,14,0
CCNC(=O)N(CCOC)CC1CCCN(C2Cc3ccccc3C2)C1 (configuration not stated),51*,-15,19,-7,17,-5,-8
CCN(CC(=O)Nc1cc(Cl)ccc1C)C(=O)C1CC1,3,-11,-2,-2,13,.,.
O=C(CN1CCN(S(=O)(=O)c2ccccc2)CC1)Nc1cccc(C(F)(F)F)c1,41*,31,57,8,14,-6,8
CC1(C)C/C(=N\O)C(C(O)c2cccc([N+](=O)[O-])c2)C(C)(C)N1 (configuration not stated),2,4,7,2,0,10,.
CCSc1ncccc1-c1nc2ccccc2[nH]1,43*,15,-23,39,4,-23,17
c1ccc(-c2nc(N3CCCCCC3)nc(-n3ccnc3)n2)cc1,48*,16,-23,17,-4,86*,28
O=C(COc1ccc2c(c1)OCO2)NC12CC3CC(CC(C3)C1)C2,47*,31,9,38,31,9,33*
O=[N+]([O-])c1ccc(O)c(C2=NNC(c3ccccc3F)C2)c1 (configuration not stated),50*,36,-56,43,-5,16,57*
CC(=O)Oc1ccc2c(=O)c(Oc3ccccc3[N+](=O)[O-])coc2c1,8,21,-5,11,17,0,.
Cc1ccc2nc(NC(=S)NC(=O)c3ccco3)sc2c1,.,.,-3,.,.,28,.
O=C1c2ccccc2C(=O)C1c1ccc2ccccc2n1,58*,31,.,26,15,24,46*
CCc1ccc(Nc2n[n+](-c3ccccc3)c(-c3ccc(OC)c(Br)c3)s2)cc1,11,-34,-16,8,18,5,.
COc1cc(NC(=O)c2cccs2)cc(OC)c1,70*,26,-11,29,49,-1,56*
O=C(Nc1ccc2c(c1)OCO2)c1cccs1,47*,37,21,39,31,6,37*
O=C(O)CSc1cc(NS(=O)(=O)c2ccc(Cl)cc2)c2ccccc2c1O,.,.,-13,.,.,1,.
O=C(c1ccccc1)N1N=C(C(F)(F)F)CC1(O)c1ccc(F)cc1 (configuration not stated),67*,0,3,37,1,-15,23
SMILES,TIM10 inh,tim10-1 inh,PfHsp90 set2,tim23-1 inh,NLRP3 yeast inh,SKKanGAS inh,TIM10 conf
O=[N+]([O-])c1cc(Cl)ccc1NCCNc1ncc(C(F)(F)F)cc1Cl,18,21,-12,18,19,3,.
Cc1ccccc1NC(=O)Cc1nc(COC(=O)c2cc(Cl)ccc2O)cs1,-1,12,-21,4,8,6,.
C/C(CCc1oc2ccccc2c1-c1ccc(C)o1)=N/O,4,21,-25,3,35,4,.
Cc1ccc(NC(=O)C2CCN(C(=O)OC(C)(C)C)CC2)cc1S(=O)(=O)N1CCCCC1,56*,4,-3,2,11,.,4
COc1ccc(S(=O)(=O)NCCC(=O)OCC(=O)NC2CC2)cc1,-1,-13,33,3,6,.,.
CCOC(=O)c1cc(C)n(-c2ccc(Cl)cc2)c1C,13,2,6,10,7,-1,.
Cc1cc(C(=O)OC(C)C(=O)N2CCc3ccccc32)ccc1[N+](=O)[O-] (configuration not stated),-33,-4,.,12,18,23,.
CC(=O)c1ccc2noc(-c3ccccc3)c2c1,-5,-5,5,4,19,-6,.
CC(CC(=O)Nc1ccc(Cl)c([N+](=O)[O-])c1)c1ccccc1 (configuration not stated),42*,38,-12,35,10,4,-14
COCCNC(=S)N/N=C(\C)c1ccc(O)cc1,0,7,19,13,6,3,.
C/C(=N\NC(=S)NCc1ccccc1)c1ccc2ccccc2c1,54*,39,-41,44,27,-14,-12
Fc1ccc2[nH]c3c(c2c1)CN(C(=S)NCc1ccccc1)CC3,41*,29,8,49,21,8,38*
Cc1[nH]nc2ncc(C(=O)c3cc(Cl)cc(Cl)c3O)cc12,63*,34,-30,43,21,23,31*

# Bioassay records as filed in PubChem.
